# Columns and labels:
# Assay in all cases: cell viability of combination (% of vehicle); higher = less cytotoxic
# Conditions in all cases: 1 µM; 72 h; partner dose: 10 nM
# HCI01 [1] = test system: HCI01 (cells of a triple-negative basal-like breast cancer xenograft)
# Procedure: (§1)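 PDX cells were treated for 72 h with each drug at 1 µM plus carfilzomib (10 nM; 100 nM for WHIM2). Luciferase viability is expressed as percent of vehicle.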
# UCD52 [2] = test system: UCD52 (cells of a triple-negative basal-like breast cancer xenograft)
# Procedure: as §1
# HCI01 [3] = test system: HCI01; remark: listed apart in the source
# Procedure: (§2)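 PDX cells were treated for 72 h with each drug at 1 µM plus afatinib (10 nM; 1 µM for WHIM30). Luciferase viability is expressed as percent of vehicle.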
# UCD52 [4] = test system: UCD52; remark: listed apart in the source
# Procedure: as §2
# WHIM2 = test system: WHIM2 (cells of a triple-negative basal-like breast cancer xenograft)
# Procedure: as §2
# WHIM30 = test system: WHIM30 (cells of a triple-negative basal-like breast cancer xenograft)
# Procedure: as §1
structure (smiles),measurement,setting,value
CC(C)Nc1cc(-c2c[nH]c(C(=O)NC(CO)c3cccc(Cl)c3)c2)c(Cl)cn1 (stereo unspecified) + CC(C)C[C@H](NC(=O)[C@H](CCc1ccccc1)NC(=O)CN1CCOCC1)C(=O)N[C@@H](Cc1ccccc1)C(=O)N[C@@H](CC(C)C)C(=O)[C@@]1(C)CO1 [Carfilzomib],cell viability of combination,HCI01 [1],94
same,cell viability of combination,UCD52 [2],48.9
CCN(CC)CCNC(=O)c1c(C)[nH]c(C=C2C(=O)Nc3ccc(F)cc32)c1C [Sunitinib] + CC(C)C[C@H](NC(=O)[C@H](CCc1ccccc1)NC(=O)CN1CCOCC1)C(=O)N[C@@H](Cc1ccccc1)C(=O)N[C@@H](CC(C)C)C(=O)[C@@]1(C)CO1 [Carfilzomib],cell viability of combination,HCI01 [1],66
same,cell viability of combination,UCD52 [2],59.3
Nc1ccn(C2OC(CO)C(O)C2O)c(=O)n1 (stereo unspecified) [Cytarabine] + CC(C)C[C@H](NC(=O)[C@H](CCc1ccccc1)NC(=O)CN1CCOCC1)C(=O)N[C@@H](Cc1ccccc1)C(=O)N[C@@H](CC(C)C)C(=O)[C@@]1(C)CO1 [Carfilzomib],cell viability of combination,HCI01 [1],57.8
same,cell viability of combination,UCD52 [2],68.3
C=C(c1ccc(C(=O)O)cc1)c1cc2c(cc1C)C(C)(C)CCC2(C)C [Bexarotene] + CC(C)C[C@H](NC(=O)[C@H](CCc1ccccc1)NC(=O)CN1CCOCC1)C(=O)N[C@@H](Cc1ccccc1)C(=O)N[C@@H](CC(C)C)C(=O)[C@@]1(C)CO1 [Carfilzomib],cell viability of combination,HCI01 [1],71.8
same,cell viability of combination,UCD52 [2],79.6
CC1=C(C(=O)OC(C)C)C(c2cccc([N+](=O)[O-])c2)C(C(=O)OC2CN(C(c3ccccc3)c3ccccc3)C2)=C(N)N1 (stereo unspecified) [Azelnidipine] + CC(C)C[C@H](NC(=O)[C@H](CCc1ccccc1)NC(=O)CN1CCOCC1)C(=O)N[C@@H](Cc1ccccc1)C(=O)N[C@@H](CC(C)C)C(=O)[C@@]1(C)CO1 [Carfilzomib],cell viability of combination,HCI01 [1],112
same,cell viability of combination,UCD52 [2],46.6
Clc1ccc(COC(Cn2ccnc2)c2ccc(Cl)cc2Cl)cc1.O=[N+]([O-])O (stereo unspecified) [Econazole nitrate] + CC(C)C[C@H](NC(=O)[C@H](CCc1ccccc1)NC(=O)CN1CCOCC1)C(=O)N[C@@H](Cc1ccccc1)C(=O)N[C@@H](CC(C)C)C(=O)[C@@]1(C)CO1 [Carfilzomib],cell viability of combination,HCI01 [1],89.1
same,cell viability of combination,UCD52 [2],59.8
CC(C)CC(NC(=O)C(NC(=O)c1cccc(-c2ccccc2)n1)C(C)O)B(O)O (stereo unspecified) + CC(C)C[C@H](NC(=O)[C@H](CCc1ccccc1)NC(=O)CN1CCOCC1)C(=O)N[C@@H](Cc1ccccc1)C(=O)N[C@@H](CC(C)C)C(=O)[C@@]1(C)CO1 [Carfilzomib],cell viability of combination,HCI01 [1],42.4
same,cell viability of combination,UCD52 [2],20.1
Cc1cc(-n2c(=O)[nH]c(=O)n(C)c2=O)ccc1Oc1ccc(SC(F)(F)F)cc1 [Toltrazuril] + CC(C)C[C@H](NC(=O)[C@H](CCc1ccccc1)NC(=O)CN1CCOCC1)C(=O)N[C@@H](Cc1ccccc1)C(=O)N[C@@H](CC(C)C)C(=O)[C@@]1(C)CO1 [Carfilzomib],cell viability of combination,HCI01 [1],76.4
same,cell viability of combination,UCD52 [2],61
CN(C(=O)CN(CCO)CC(=O)N(C)C(C)(C)Cc1ccccc1)C(C)(C)Cc1ccccc1 [Oxethazaine] + CC(C)C[C@H](NC(=O)[C@H](CCc1ccccc1)NC(=O)CN1CCOCC1)C(=O)N[C@@H](Cc1ccccc1)C(=O)N[C@@H](CC(C)C)C(=O)[C@@]1(C)CO1 [Carfilzomib],cell viability of combination,HCI01 [1],70.7
same,cell viability of combination,UCD52 [2],66.5
CS(=O)(=O)CCNCc1ccc(-c2ccc3ncnc(Nc4ccc(OCc5cccc(F)c5)c(Cl)c4)c3c2)o1.Cc1ccc(S(=O)(=O)O)cc1.Cc1ccc(S(=O)(=O)O)cc1 [Lapatinib Ditosylate] + CC(C)C[C@H](NC(=O)[C@H](CCc1ccccc1)NC(=O)CN1CCOCC1)C(=O)N[C@@H](Cc1ccccc1)C(=O)N[C@@H](CC(C)C)C(=O)[C@@]1(C)CO1 [Carfilzomib],cell viability of combination,HCI01 [1],69.5
same,cell viability of combination,UCD52 [2],47.7
COC(=O)NC(C(=O)NC(Cc1ccccc1)C(O)CN(Cc1ccc(-c2ccccn2)cc1)NC(=O)C(NC(=O)OC)C(C)(C)C)C(C)(C)C (stereo unspecified) [Atazanavir] + CC(C)C[C@H](NC(=O)[C@H](CCc1ccccc1)NC(=O)CN1CCOCC1)C(=O)N[C@@H](Cc1ccccc1)C(=O)N[C@@H](CC(C)C)C(=O)[C@@]1(C)CO1 [Carfilzomib],cell viability of combination,HCI01 [1],79.8
same,cell viability of combination,UCD52 [2],63.2
CNC(=O)c1cc(Oc2ccc(NC(=O)Nc3ccc(Cl)c(C(F)(F)F)c3)cc2)ccn1.Cc1ccc(S(=O)(=O)O)cc1 [Sorafenib Tosylate] + CC(C)C[C@H](NC(=O)[C@H](CCc1ccccc1)NC(=O)CN1CCOCC1)C(=O)N[C@@H](Cc1ccccc1)C(=O)N[C@@H](CC(C)C)C(=O)[C@@]1(C)CO1 [Carfilzomib],cell viability of combination,HCI01 [1],70.3
same,cell viability of combination,UCD52 [2],52.6
CCCCCCCCc1ccc(CCC(N)(CO)CO)cc1.Cl [Fingolimod (FTY720)] + CC(C)C[C@H](NC(=O)[C@H](CCc1ccccc1)NC(=O)CN1CCOCC1)C(=O)N[C@@H](Cc1ccccc1)C(=O)N[C@@H](CC(C)C)C(=O)[C@@]1(C)CO1 [Carfilzomib],cell viability of combination,HCI01 [1],77.3
same,cell viability of combination,UCD52 [2],61.5
CCc1cnn2c(NCc3ccc[n+]([O-])c3)cc(N3CCCCC3CCO)nc12 (stereo unspecified) + CC(C)C[C@H](NC(=O)[C@H](CCc1ccccc1)NC(=O)CN1CCOCC1)C(=O)N[C@@H](Cc1ccccc1)C(=O)N[C@@H](CC(C)C)C(=O)[C@@]1(C)CO1 [Carfilzomib],cell viability of combination,HCI01 [1],33.6
same,cell viability of combination,UCD52 [2],23.7
N.N.O=C([O-])C1(C(=O)[O-])CCC1.[Pt+2] [Carboplatin] + CC(C)C[C@H](NC(=O)[C@H](CCc1ccccc1)NC(=O)CN1CCOCC1)C(=O)N[C@@H](Cc1ccccc1)C(=O)N[C@@H](CC(C)C)C(=O)[C@@]1(C)CO1 [Carfilzomib],cell viability of combination,HCI01 [1],81.2
same,cell viability of combination,UCD52 [2],70.6
CCOC(=O)C1=C(COCCN)NC(C)=C(C(=O)OC)C1c1ccccc1Cl (stereo unspecified) [Amlodipine] + CN(C)C/C=C/C(=O)Nc1cc2c(Nc3ccc(F)c(Cl)c3)ncnc2cc1O[C@H]1CCOC1 [Afatinib],cell viability of combination,HCI01 [3],58.2
same,cell viability of combination,UCD52 [4],79.6
same,cell viability of combination,WHIM2,51.1
Cl.Cl.Fc1ccc(C(c2ccc(F)cc2)N2CCN(CC=Cc3ccccc3)CC2)cc1 [Flunarizine 2HCl] + CC(C)C[C@H](NC(=O)[C@H](CCc1ccccc1)NC(=O)CN1CCOCC1)C(=O)N[C@@H](Cc1ccccc1)C(=O)N[C@@H](CC(C)C)C(=O)[C@@]1(C)CO1 [Carfilzomib],cell viability of combination,HCI01 [1],103
same,cell viability of combination,UCD52 [2],61.1
same,cell viability of combination,WHIM30,15
CNC(=O)c1cc(Oc2ccc(NC(=O)Nc3ccc(Cl)c(C(F)(F)F)c3)cc2)ccn1 [Sorafenib] + CN(C)C/C=C/C(=O)Nc1cc2c(Nc3ccc(F)c(Cl)c3)ncnc2cc1O[C@H]1CCOC1 [Afatinib],cell viability of combination,HCI01 [3],49.6
same,cell viability of combination,UCD52 [4],52.2
same,cell viability of combination,WHIM2,48.5
Cl.Clc1ccccc1CN1CCc2sccc2C1 [Ticlopidine HCl] + CC(C)C[C@H](NC(=O)[C@H](CCc1ccccc1)NC(=O)CN1CCOCC1)C(=O)N[C@@H](Cc1ccccc1)C(=O)N[C@@H](CC(C)C)C(=O)[C@@]1(C)CO1 [Carfilzomib],cell viability of combination,HCI01 [1],78.4
same,cell viability of combination,UCD52 [2],58.7
same,cell viability of combination,WHIM30,16
CCN(CC)CCCC(C)Nc1ccnc2cc(Cl)ccc12.O=P(O)(O)O.O=P(O)(O)O (stereo unspecified) [Chloroquine diphosphate] + CC(C)C[C@H](NC(=O)[C@H](CCc1ccccc1)NC(=O)CN1CCOCC1)C(=O)N[C@@H](Cc1ccccc1)C(=O)N[C@@H](CC(C)C)C(=O)[C@@]1(C)CO1 [Carfilzomib],cell viability of combination,HCI01 [1],64
same,cell viability of combination,UCD52 [2],52.9
same,cell viability of combination,WHIM30,13.5
CC(C)C1=CC(=C2NNC(=O)N2c2ccc3c(ccn3C)c2)C(=O)C=C1O [Ganetespib (STA-9090)] + CC(C)C[C@H](NC(=O)[C@H](CCc1ccccc1)NC(=O)CN1CCOCC1)C(=O)N[C@@H](Cc1ccccc1)C(=O)N[C@@H](CC(C)C)C(=O)[C@@]1(C)CO1 [Carfilzomib],cell viability of combination,HCI01 [1],66.1
same,cell viability of combination,UCD52 [2],58.6
same,cell viability of combination,WHIM30,23.7
CN1CCC(COc2cnc(-c3cccc(Cn4nc(-c5cccc(C#N)c5)ccc4=O)c3)nc2)CC1 + CC(C)C[C@H](NC(=O)[C@H](CCc1ccccc1)NC(=O)CN1CCOCC1)C(=O)N[C@@H](Cc1ccccc1)C(=O)N[C@@H](CC(C)C)C(=O)[C@@]1(C)CO1 [Carfilzomib],cell viability of combination,HCI01 [1],80.4
same,cell viability of combination,UCD52 [2],57
same,cell viability of combination,WHIM30,26.9

# From the supplement of paper PMC6992640
